In all, about 39,000 sequences were measured (“fluorescence intensity (a.u.)”: median about 4,300, highest 2% from about 39,000 on). This is one part of a sample in which the highest values are shown more often than they occur.
Molecular target: T1, OsSMF1 (Oryza sativa, UniProt Q6ZLB0 1-436)
T1 sequence: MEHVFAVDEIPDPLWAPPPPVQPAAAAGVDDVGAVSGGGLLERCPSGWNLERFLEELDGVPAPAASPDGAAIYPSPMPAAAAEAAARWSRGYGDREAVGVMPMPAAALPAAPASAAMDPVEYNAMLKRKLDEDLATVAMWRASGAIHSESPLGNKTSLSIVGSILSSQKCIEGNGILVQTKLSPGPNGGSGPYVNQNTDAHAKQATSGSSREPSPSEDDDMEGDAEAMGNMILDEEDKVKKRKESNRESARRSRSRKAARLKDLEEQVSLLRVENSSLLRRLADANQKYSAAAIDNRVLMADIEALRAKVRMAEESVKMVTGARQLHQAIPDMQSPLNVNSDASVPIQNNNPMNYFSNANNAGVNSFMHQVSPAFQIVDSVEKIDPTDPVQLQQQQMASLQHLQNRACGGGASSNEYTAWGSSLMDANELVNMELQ
Assay: protein-binding microarray (RPBM); PBS, 2% BSA, 51.3 ng/ul salmon testes DNA, 50 uM zinc acetate, 200 nM TF, 25 C, 1 h; high values mean tight binding
Conditions: protein: recombinant; tags: N-terminal polyhistidine and DsRed monomer fusion (pET32a); chain copies: 2; label: CyDye5-dUTP incorporated in the synthesized complementary strand; 3' TTTTT single-stranded linker to array surface; dsDNA, one strand shown
How it was run: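 Transcription factors, each fused N-terminally to a polyhistidine tag and DsRed, were expressed in E. coli BL21-CodonPlus and purified on Ni–NTA. A custom Agilent array was made double-stranded by primer extension with Cy5-dUTP and blocked with 2% BSA. It was incubated with 200 nM protein in PBS, 2% BSA, salmon testes DNA and 50 µM zinc acetate at 25 °C for 1 h, then washed. The binding signal is per-feature fluorescence intensity (arbitrary units) read on an Axon 4000B scanner.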

| Sequence | binding signal |
| --- | --- |
| TTGTTCTGTCGATCCATCGGTATCCTGGTCAATTGGCAAGCGGAGTCACCTAGTGCAG | 3160 fluorescence intensity (a.u.) |
| AGCTCAGCTCTCTCTGCTCTGCTCTTTGCTCGATAACGACCGGAGTCACCTAGTGCAG | 33600 fluorescence intensity (a.u.) |
| CTTTTGGTCTCGCGCCCACTGACACGTGGGTCCCACGCTCCGGAGTCACCTAGTGCAG | 6100 fluorescence intensity (a.u.) |
| TACTGTAGCACCACATTGTCAATCATGGCGCAATTATGCTCGGAGTCACCTAGTGCAG | 12900 fluorescence intensity (a.u.) |
| CCCCACCACCTCATCGATCCGCGCCACCACCCAACCCACCCGGAGTCACCTAGTGCAG | 4250 fluorescence intensity (a.u.) |
| CTTGGATCCAACGGCCACGGCTCTCTCATCGCCGCGCCCCCGGAGTCACCTAGTGCAG | 46100 fluorescence intensity (a.u.) |
| GCCTTCTTCCTCGCCTGCGGCCGTCTCCGCCACCTCGACCCGGAGTCACCTAGTGCAG | 4040 fluorescence intensity (a.u.) |
| GCTTGCTCGCCGGCGGTGTGGGAATGATGACTCCCAGCCCCGGAGTCACCTAGTGCAG | 4050 fluorescence intensity (a.u.) |
| CTAGTTCGCCTTCCACGTACGCACTTGGCGTCGTATCTGCCGGAGTCACCTAGTGCAG | 6440 fluorescence intensity (a.u.) |
| GAAAATTTGAGCAAAATTTAGTTGAATTTGAACAAATATTCGGAGTCACCTAGTGCAG | 6670 fluorescence intensity (a.u.) |
| TCAGCTCAGCAAATTAGGATGTTTCATTAGTTAGAACAAACGGAGTCACCTAGTGCAG | 51600 fluorescence intensity (a.u.) |
| GTGTTCGACGAAATGCCAACAAGGAACGTGGTGGCGTGGACGGAGTCACCTAGTGCAG | 3500 fluorescence intensity (a.u.) |
| CATGGTATTGTTTGATGCCAACTGAATTGATACAATGTGACGGAGTCACCTAGTGCAG | 20500 fluorescence intensity (a.u.) |
| GCCACCGCCGCGGGCGCGGCCCCGGCCCCGGCCCCGGCCGCGGAGTCACCTAGTGCAG | 3390 fluorescence intensity (a.u.) |
| GATCAAACCAGCGGCAGATGAGGGCGCAAAGAGAAAGAGCCGGAGTCACCTAGTGCAG | 4210 fluorescence intensity (a.u.) |
| ATTTCCAGTAAAAGTGGCATTGTTCAGACTTCAGTCATTACGGAGTCACCTAGTGCAG | 3530 fluorescence intensity (a.u.) |
| GTTTATTCCAAGTGGTGGATGCTGATGAATTAAGTATATACGGAGTCACCTAGTGCAG | 3140 fluorescence intensity (a.u.) |
| GGTTCCATGCCTCGCCGTTTATCTATCTAATTTACTAGCACGGAGTCACCTAGTGCAG | 3170 fluorescence intensity (a.u.) |
| TATTTCTTCACCTTTAGTCATGTCACCTCTCACTTCACACCGGAGTCACCTAGTGCAG | 5120 fluorescence intensity (a.u.) |
| GCCCATGTACGATGACGTGTACCCTATTGTCTTCTACTAGCGGAGTCACCTAGTGCAG | 21600 fluorescence intensity (a.u.) |
| CATTATACTGTTCATAAACATGAATATCACAACCTGTTCTCGGAGTCACCTAGTGCAG | 21100 fluorescence intensity (a.u.) |

| Sequence | binding signal |
| --- | --- |
| CTTTTCACGGATCCTAATTTTGACAGGCAAAGAAAGAAAGCGGAGTCACCTAGTGCAG | 41700 fluorescence intensity (a.u.) |
| GGAGTATCCATGCCAGCTAAGCGAGTTGTACAAGGCAAGCCGGAGTCACCTAGTGCAG | 5690 fluorescence intensity (a.u.) |
| TTCAAATGCCACCTAAGCGCCACGTCAACCCCATAGACTGCGGAGTCACCTAGTGCAG | 39500 fluorescence intensity (a.u.) |
| TTTGATGGTGGTTTTGGCTGACGTGGCACCTACATGGCATCGGAGTCACCTAGTGCAG | 42900 fluorescence intensity (a.u.) |
| AGTATCAGATTCCAACTCACATGCCACGTCACATGCATGCCGGAGTCACCTAGTGCAG | 42200 fluorescence intensity (a.u.) |
| ATGTTGACTCGTTTGCCTGTGTTCCTCTTGCTGCTATTCACGGAGTCACCTAGTGCAG | 3230 fluorescence intensity (a.u.) |
| TCCAAGCCGTCCACTCCCCTCCGATCCAACGGTCCAAACCCGGAGTCACCTAGTGCAG | 21800 fluorescence intensity (a.u.) |
| ACTTGCCACGGTGCCGCCTAACAGGCAGCCGTACCTGCCTCGGAGTCACCTAGTGCAG | 3320 fluorescence intensity (a.u.) |
| CATGCGATACTACCCCAACGGCCTCGACGACGGCTGCGCCCGGAGTCACCTAGTGCAG | 26900 fluorescence intensity (a.u.) |
| AGGGAAAAGAGGAGACGGGAGGAAAGGAACGGAGGAGATGCGGAGTCACCTAGTGCAG | 3340 fluorescence intensity (a.u.) |
| CACGATTGCTCGGTGAGCACTGAGCAGTGACCTCATTCGGCGGAGTCACCTAGTGCAG | 3820 fluorescence intensity (a.u.) |
| CCCCTCCCCATCGTCAGCATCTTTCTTTCTCTTCCCATCCCGGAGTCACCTAGTGCAG | 6610 fluorescence intensity (a.u.) |
| TATGAAACCTGAAAACAACTTAACACGGGTGTCCTTCGTCCGGAGTCACCTAGTGCAG | 17500 fluorescence intensity (a.u.) |
| AGATCACACACAACACGCACATCACGAACCGGACCAAACCCGGAGTCACCTAGTGCAG | 3660 fluorescence intensity (a.u.) |
| TTCATATTTATTTGATGACGTGGCTAATCCTGGTCGGATCCGGAGTCACCTAGTGCAG | 40700 fluorescence intensity (a.u.) |
| ACGTTCCACTCGCGCGCCTCCACGTCAGCACCCACTGTGGCGGAGTCACCTAGTGCAG | 42300 fluorescence intensity (a.u.) |
| TTTTCTATAAATTTAGTCAAATATAACAAAGTTTGATTAGCGGAGTCACCTAGTGCAG | 42600 fluorescence intensity (a.u.) |
| GCCGACACGTCGCGACGCCGCTTGCCACGCGCCACGCGCGCGGAGTCACCTAGTGCAG | 6450 fluorescence intensity (a.u.) |
| TTTGGTTAGTGAATTTAGCTATCCTCTCCTTGACTTCCTACGGAGTCACCTAGTGCAG | 3660 fluorescence intensity (a.u.) |
| GCCGTTGTCCGAAGGTTCAGCATATTGCTGACATATTGCCCGGAGTCACCTAGTGCAG | 4940 fluorescence intensity (a.u.) |
| TCGATTGGGGATTGGGGATTGGGGATCAGGAGGGATGGGGCGGAGTCACCTAGTGCAG | 4350 fluorescence intensity (a.u.) |
